Screening results from PubChem.
Gal4-VP16 FLuc: VP16 counterscreen qHTS for inhibitors of ROR gamma transcriptional activity; hit rate 3.5% among 310,000; Potency, µM (series often up to 53.6 µM), for the others: at the highest dose activity, negative = inhibition, usual class: inhibitors; Drosophila S2 Gal4-VP16 UAS-luciferase, luminescence, 20 h;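 further: Gal4-VP16 expression switched on by copper sulfate through the metallothionein promoter; potency means the concentration at half of the fitted maximal effect; nearly all actives have a fitted effect of over 50% in size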
RORg inh: qHTS for inhibitors of ROR gamma transcriptional activity | Nuclear receptor ROR-gamma (Mus musculus), P51450 | Drosophila S2 Gal4-RORgamma UAS-luciferase reporter, 20 h | Potency, µM (top dose mostly 53.6 µM), without a hit: at the highest dose activity change, negative = inhibition, actives largely listed as inhibitors | hit rate 5.4% among 310,000 | AID 2551, 2010; further: potency means the concentration at half of the fitted maximal effect; nearly all actives have a fitted effect of over 60% in size
Target sequence (P51450 whole entry, looked up, the tested form may be a part): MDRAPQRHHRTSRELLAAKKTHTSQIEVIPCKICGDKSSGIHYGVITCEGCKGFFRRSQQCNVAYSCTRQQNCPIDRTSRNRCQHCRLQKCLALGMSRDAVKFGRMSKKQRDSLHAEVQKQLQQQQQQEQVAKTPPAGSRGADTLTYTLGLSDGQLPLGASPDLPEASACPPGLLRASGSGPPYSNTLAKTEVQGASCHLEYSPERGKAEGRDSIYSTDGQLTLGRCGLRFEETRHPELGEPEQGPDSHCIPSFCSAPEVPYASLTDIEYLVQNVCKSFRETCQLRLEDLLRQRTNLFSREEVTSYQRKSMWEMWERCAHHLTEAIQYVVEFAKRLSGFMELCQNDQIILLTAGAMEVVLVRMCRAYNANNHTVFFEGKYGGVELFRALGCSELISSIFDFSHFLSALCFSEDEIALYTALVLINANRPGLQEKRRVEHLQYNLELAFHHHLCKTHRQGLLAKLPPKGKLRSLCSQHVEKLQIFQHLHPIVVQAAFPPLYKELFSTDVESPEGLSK
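Schneider cells (Drosophila), stable Gal4 DBD–ROR gamma + UAS-luc; 1 hr cmpd preincubation; Cu2+ induction 700 uM final; 20 hr ambient; luminescence.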
IL1B secr inh: qHTS for Inhibitors of Inflammasome Signaling: IL-1-beta AlphaLISA Primary Screen | THP-1 LPS/ATP IL-1B secretion, AlphaLISA, 16 h; active compounds read low | activity change, % at 57.5 µM | hit rate 4.7% among 360,000 | AID 743279, 2014; in the data active means activity change below about -50%; inconclusive means mostly about -30% to -49%
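THP-1 cells pretreated 1 hr with compounds (up to 57.5 uM final), then stimulated with LPS (250 ng/mL final) plus ATP (1.25 mM final); secreted IL-1B measured by AlphaLISA after 16 hr, decreased signal indicating inhibition.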
DT40 TDP1 no CPT: qHTS for Inhibitors of human tyrosyl-DNA phosphodiesterase 1 (TDP1): qHTS in cells in absence of CPT; DT40 Tdp1-/- hTDP1 cells, no CPT, ATP luminescence, 48 h; Potency, µM (series often up to 46.2 µM), for the others: top-dose activity change, negative = growth inhibition, usual class: inhibitors; hit rate 15% among 420,000; further: potency means the concentration at half of the fitted maximal effect; nearly all actives have a fitted effect of over 55% in size
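Luminescent ATP content (CellTiter-Glo) served as the growth readout. Knockout chicken DT40 cells expressing human TDP1 were exposed to compounds without camptothecin for a minimum 48 hr at 37 °C.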
LDHA inh: qHTS assay for inhibitors of human lactate dehydrogenase. L-lactate dehydrogenase A chain (Homo sapiens), P00338. purified LDHA, NADH/diaphorase-resazurin fluorescence; active compounds read low. activity change, % (values are at about 110 or 230 µM). hit rate 0.15% among 480,000. AID 1347041, 2019; in the data active means activity change below about -30%; inconclusive means mostly about -25% to -30%;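 further: plate controls were DMSO wells for no effect and wells without enzyme for full effect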
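LDH5 2 nM; NADH 0.06 mM, pyruvate 0.2 mM; 200 mM Tris pH 7.4, EDTA, Tween-20; 5 min RT. Detection: diaphorase 0.133 mg/mL + resazurin 37 µM, fluorescence ex540/em590 at 0 and 20 min; normalized to enzyme-free and DMSO wells.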
DT40 TDP1 CPT: qHTS for Inhibitors of human tyrosyl-DNA phosphodiesterase 1 (TDP1): qHTS in cells in presence of CPT. AID 686979, 2013. chicken DT40 Tdp1-/-;hTDP1 cells + 20 nM CPT, ATP luminescence, 48 h. Potency, µM (series often up to 46.2 µM), for inactives: top-dose activity change, negative = growth inhibition, usual class: inhibitors. hit rate 12% among 420,000; further: potency means the concentration at half of the fitted maximal effect; nearly all actives have a fitted effect of over 55% in size
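Cell growth measured by CellTiter-Glo luminescence after a minimum 48 h, 37 C compound exposure with 20 nM CPT in Tdp1-knockout DT40 cells stably expressing hTDP1, seeded 400/well; qHTS titration format.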
Active calls of the source: *; ? = inconclusive; / = not tested or not shown. A selection: hits, their analogues and other compounds. The true share with any hit is near 18%. Unless noted, the call rests on the fitted dose curve; in most records, active means well fitted curve in the direction sought with a large enough effect; inconclusive means small, poorly fitted or top-dose-only effect, or another doubt; inactive means no such curve, though single readings can be large; an effect the other way counts as inactive or inconclusive. Unless noted, on the % scale 0 is the no-effect control and ±100 the full control effect.

SMILES	Gal4-VP16 FLuc	RORg inh	IL1B secr inh	DT40 TDP1 no CPT	LDHA inh	DT40 TDP1 CPT
CCn1c(SCC(=O)Nc2ccc(C(C)C)cc2)nc2c(=O)[nH]cnc21	/	/	/	/	-2.1	/
COc1ccccc1NC(=O)C(C)Sc1ncnc2ccccc12 (stereo unspecified)	/	/	/	/	2.8	/
Cn1nc(-c2ccccc2F)c2cc(C(=O)NCc3ccc(Cl)cc3)sc21	/	/	/	16.4µM*	-4.0	?
O=C(Nc1cccc(Oc2ccccc2)c1)C1Cc2c(-c3cccc(F)c3)ccnc2O1 (stereo unspecified)	/	/	?	?	-9.0	?
COc1cc(C)c(NC(=O)c2ccc3c(c2)NC(=O)CCS3)cc1OC	/	/	/	/	13.3	/
Cc1ccc(C)c(-c2csc(NC(=O)CN(C)CC(=O)Nc3ccccc3C(F)(F)F)n2)c1	/	/	/	/	-5.0	/
Cc1nn(-c2ccccc2)c(C)c1CN(C)S(=O)(=O)c1ccc(Cl)c(Cl)c1	/	/	/	/	1.0	/
Cc1ccc(C(=O)c2no[n+]([O-])c2C(=O)c2ccc(C)cc2)cc1	?	?	-91.1*	5.8µM*	-2.0	2.91µM*
COc1ccc(C(=O)C[n+]2cccc3cccc(O)c32)cc1	/	/	/	-8.9%	/	2.1%
COc1cc(C(c2sc3nc(C)nn3c2O)N2CCC3(CC2)OCCO3)cc(OC)c1OC (stereo unspecified)	-3.1%	16.3%	5.7	16.4µM*	-0.8	16.4µM*
Cc1cc(C)c2nc(NC(=O)C3CSC4(C)CCC(=O)N34)sc2c1 (stereo unspecified)	/	/	-0.2	3.66µM*	1.1	-44.9%
COc1cc(Nc2nc3c(N)cc(C(F)(F)F)cc3nc2-c2ccccc2)cc(OC)c1OC	/	/	6.8	13µM*	28.3	?
CC1CCN(C(=O)/C=C/c2ccc(C(C)(C)C)cc2)CC1	-0.8%	?	-14.0	20.6µM*	0.8	?
O=C(NNC(=S)NC(=O)c1ccco1)c1ccc(F)cc1	-6.2%	-9.4%	79.4	?	-4.3	?
CSc1cccc(NS(=O)(=O)c2cc3[nH]c(=O)c(=O)[nH]c3cc2C)c1	/	/	/	/	13.9	/
CCOC(=O)Cc1csc(NC(=S)NC(=O)CC(C)C)n1	?	11.2µM*	35.9	-24.4%	-9.0	-4.3%
CN(CCCOc1ccccc1)CCC(=O)N(CC#N)CC#N	/	/	/	/	1.9	/
Cc1ccc(O)c(C2=NNC(c3ccc(Cl)cc3)C2)c1 (stereo unspecified)	12.6µM*	7.94µM*	1.8	?	-1.6	?
CCOC(=O)c1c(N)nn(C(=O)C(C)C)c1-c1ccccc1	-19.2%	7.8%	-8.1	13µM*	-2.2	?
CC(=O)c1sc(-c2cccc(F)c2)nc1C	/	/	/	/	-19.0	/
COc1ccc(C(=O)C(C)OC(=O)c2ccc(C(C)=O)s2)cc1 (stereo unspecified)	/	/	/	/	2.2	/
COc1cccc(/C=N/Nc2cc(Cl)nc(C)n2)c1O	2.82µM*	0.501µM*	13.5	0.7%	4.9	5.3%
O=C(NCc1ccc(Cl)cc1)c1ccccc1CCc1ccccc1	16.8%	36.4%	-18.3	-29.6%	-3.1	-11.8%
Cc1ccc2c(c1C)NC(=O)C21N2CCCC2C(C(=O)c2ccc3ccccc3c2)C12C(=O)Nc1ccccc12 (stereo unspecified)	-29.1%	?	?	11.6µM*	2.6	23.1µM*
O=C(Nc1ccc(NC(=O)C2CC2)cn1)c1ccccc1	0.1µM*	12.6µM*	-2.0	-16.6%	-15.0	-4.9%
